M1 agonist: activates the M1 muscarinic receptor | CHO-M1 cells, Fluo-4 calcium fluorescence, agonist mode; hits give high values | B-score at 10 µM | 64,000 tested, 3% active;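 active = fluorescence rise, raw or as B-score row- and column-corrected plate score, outside the 99.7% band of its plate's samples, either direction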
M1 antagonist: blocks the rat M1 muscarinic receptor response to acetylcholine; P08482; CHO-M1 cells, Fluo-4 calcium, ACh EC80 antagonist mode; hits give low values; B-score at 10 µM; 64,000 tested, 3.4% active;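 active = calcium fluorescence response, raw or row-and-column corrected B-score, differing from the plate sample mean either way at a set confidence level, mostly lower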
PLAP act: human PLAP activation; purified PLAP enzyme, luminescent substrate read-out; hits give high values; AID 696; P05187; activation fold at 20 µM; 96,000 tested, 1.2% active; in the data active = activation fold above about 2
Target sequence (P05187 whole entry, looked up): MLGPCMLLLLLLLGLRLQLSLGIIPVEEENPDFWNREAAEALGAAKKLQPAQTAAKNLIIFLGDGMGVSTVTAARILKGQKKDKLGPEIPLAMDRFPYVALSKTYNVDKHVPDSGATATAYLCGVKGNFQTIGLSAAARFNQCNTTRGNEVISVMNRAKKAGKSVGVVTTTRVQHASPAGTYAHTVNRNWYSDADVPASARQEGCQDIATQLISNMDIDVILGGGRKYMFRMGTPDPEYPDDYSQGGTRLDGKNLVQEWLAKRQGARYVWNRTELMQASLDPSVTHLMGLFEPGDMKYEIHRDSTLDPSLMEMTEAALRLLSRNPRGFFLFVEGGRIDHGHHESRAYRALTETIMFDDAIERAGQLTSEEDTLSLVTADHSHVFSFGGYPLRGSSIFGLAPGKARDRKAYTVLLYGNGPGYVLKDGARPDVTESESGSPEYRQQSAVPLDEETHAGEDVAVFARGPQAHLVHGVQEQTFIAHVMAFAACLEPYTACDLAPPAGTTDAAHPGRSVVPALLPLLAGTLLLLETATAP
Cav32 inh: blocks human Cav3.2 T-type calcium channel; O95180; Cav3.2-expressing cells, Fluo-4 calcium fluorescence FDSS; hits give low values; B-score at 10 µM; 100,000 tested, 4% active; AID 449739;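 active = single-dose well whose peak fluorescence ratio is a statistical outlier from its plate by either plate-standardised score or position-corrected B-score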
M1 agonist conf: rat M1 muscarinic agonism, confirmation | shares compounds with M1 agonist | AID 1488 | 1,700 tested, 19% active | CHO-M1 cells, Fluo-4 calcium fluorescence, agonist mode; actives lie on both sides | fluorescence change (max-min) at 10 µM;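 active = fluorescence change differs from the solvent-only DMSO control mean at a set confidence level in both duplicate runs; inconclusive = differs from solvent-only control mean in just one of two runs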;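 also: an EC20 dose of acetylcholine follows compound addition during the same imaging run; raw fluorescence intensity difference in instrument units with no normalization to controls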
M4 ag counter: activates rat M4 receptor in counter-screen for M1 agonists. 1,700 tested, 9% active. CHO M4/Gqi5 cells, Fluo-4 calcium fluorescence, agonist mode; actives lie on both sides. AID 1741. fluorescence change (max-min) at 10 µM. shares compounds with M1 agonist;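 active = fluorescence change differing from the plate's solvent-only control wells at 99.7% confidence in both duplicates, whether higher or lower; inconclusive = differs from solvent controls in only one of two duplicates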
An asterisk follows results filed as active. A selection: hits, their analogues and other compounds. The true share with any hit is near 7.6%.

Results for C=C(C)Cn1c(SCC(=O)O)nc2c1c(=O)[nH]c(=O)n2C ?
M1 agonist: -0.28; M1 antagonist: -0.76; PLAP act: 1.1; Cav32 inh: -0.023

What do the screens show for `CCn1c(CCn2ccnc2C)n[nH]c1=S`?
M1 agonist: 53*; M1 antagonist: -7.3*; PLAP act: 0.9; Cav32 inh: -0.61; M1 agonist conf: 225*; M4 ag counter: inconclusive

What do the screens show for `Cc1onc(-c2ccccc2)c1C(=O)Nc1ccccc1N1CCOCC1`?
M1 agonist: 0.4; M1 antagonist: 0.075; PLAP act: 1.7; Cav32 inh: -1.6

Results for Cc1nn(C(=O)c2ccccc2)c2c1C(=O)CC(C)(C)C2 ?
M1 agonist: 9.7*; M1 antagonist: -0.035; PLAP act: 1; Cav32 inh: 0.0025; M1 agonist conf: -8.5; M4 ag counter: inconclusive

Results for COCc1cc(CN2CCCC2)c(O)c2ncccc12 ?
M1 agonist: -1.2; M1 antagonist: -0.42; PLAP act: 1.3; Cav32 inh: 1.8

What do the screens show for `Cc1cccc(NC(=S)NC(=O)C(c2ccccc2)c2ccccc2)n1`?
Cav32 inh: -0.033

How did Cc1nc(-c2ccccc2)sc1C1(C)CC(c2ccc(C#N)cc2)=NO1 (stereo not drawn) do in these assays?
Cav32 inh: 0.28

What do the screens show for `CCOC(=O)c1[nH]c2cc(OC)c(OC)cc2c1NC(=O)C(C)N1CCN(Cc2ccccc2)CC1` (stereo not drawn)?
M1 agonist: 3.8*; M1 antagonist: -4.3*; PLAP act: 1.6; Cav32 inh: -1.1; M1 agonist conf: inconclusive; M4 ag counter: -31

Results for Cc1cccc(OCCCOc2cccc3cccnc23)c1C ?
PLAP act: 1.4; Cav32 inh: -2.2

What do the screens show for `CCCn1cnc2cc(NCc3ccccn3)ccc21`?
M1 agonist: -0.73; M1 antagonist: -1.5; PLAP act: 1.3; Cav32 inh: 0.66

What do the screens show for `Cc1cc(=O)oc2cc(OCC(=O)OCc3nnc(-c4ccccc4)o3)ccc12`?
M1 agonist: 37*; M1 antagonist: -0.17; PLAP act: 1.2; Cav32 inh: 0.4; M1 agonist conf: -4.5; M4 ag counter: -21

How did CCN(CC)c1ccc2c(c1)OC(N)=C(C#N)C2c1cccnc1 (stereo not drawn) do in these assays?
M1 agonist: 18*; M1 antagonist: -4.6*; PLAP act: 1; Cav32 inh: -11*; M1 agonist conf: 681*; M4 ag counter: 652*

How did N#CC1(c2nc3ccccc3[nH]2)CC1c1ccc2c(c1)OCO2 (stereo not drawn) do in these assays?
M1 agonist: 2.9*; M1 antagonist: 0.29; PLAP act: 0.9; Cav32 inh: 0.013; M1 agonist conf: -34*; M4 ag counter: -82

Results for Cc1ccc(C(=O)N2CCN(S(C)(=O)=O)C2)cc1 ?
M1 agonist: 4*; M1 antagonist: 1.1; PLAP act: 0.9; Cav32 inh: -1.6; M1 agonist conf: inconclusive; M4 ag counter: -60

How did CCn1c(C(=O)N2CCC(C(=O)N3CCN(c4ccccn4)CC3)CC2)cc2sccc21 do in these assays?
M1 agonist: 2.5*; M1 antagonist: -0.7; PLAP act: 1.4; Cav32 inh: 1.4; M1 agonist conf: -19; M4 ag counter: inconclusive

How did O=C(N1CCCC1)N1CCN(c2ncnc3c(-c4ccc(Cl)cc4)nsc23)CC1 do in these assays?
M1 agonist: 0.023; M1 antagonist: -0.046; PLAP act: 1

How did Cc1cc2n(n1)C(c1ccccc1Cl)Nc1ccccc1-2 (stereo not drawn) do in these assays?
M1 agonist: 2.5*; M1 antagonist: -0.042; PLAP act: 1.6; Cav32 inh: -1.4; M1 agonist conf: -16; M4 ag counter: -28

How did c1ccc(-c2nc(NCc3cccnc3)c3ccccc3n2)cc1 do in these assays?
PLAP act: 0.8; Cav32 inh: -1.1

What do the screens show for `Nc1nc2ccc([N+](=O)[O-])c(N)c2s1`?
PLAP act: 0.8; Cav32 inh: 0.46

How did CCN(Cc1nc2ccccc2c(=O)[nH]1)Cc1cc(=O)oc2cc(OC)ccc12 do in these assays?
PLAP act: 1.7; Cav32 inh: 2.3

What do the screens show for `Cc1cccc2cc3c(NC(=O)C(C)C)nn(C)c3nc12`?
M1 agonist: 12*; M1 antagonist: -15*; PLAP act: 1; Cav32 inh: -0.26; M1 agonist conf: -16; M4 ag counter: -52

Results for CCNC(=S)NNC(=O)c1cccs1 ?
PLAP act: 1.9; Cav32 inh: 1.1

How did CC(C)CC(=O)NCc1ccc(F)cc1 do in these assays?
PLAP act: 1.1; Cav32 inh: 0.087

What do the screens show for `CCc1ccc(S(=O)(=O)NCc2cn3ccsc3n2)s1`?
M1 agonist: 3.3*; M1 antagonist: 0.55; PLAP act: 0.9; Cav32 inh: -0.8; M1 agonist conf: -0.7; M4 ag counter: -45

Results for O=C(Cn1ccc2ccccc2c1=O)NCCC(=O)N1CCN(C2CCCCC2)CC1 ?
M1 agonist: 17*; M1 antagonist: -0.86; PLAP act: 1.7; Cav32 inh: 0.14; M1 agonist conf: -1.5; M4 ag counter: -25

How did CCOC(=O)c1c(C)n(C)c2ccc(OCC(O)Cn3nc(C)cc3C)cc12 (stereo not drawn) do in these assays?
M1 agonist: 2.7*; M1 antagonist: -0.36; PLAP act: 1.3; Cav32 inh: -1.7; M1 agonist conf: inconclusive; M4 ag counter: -40

How did COc1cc(-c2nc3cnccn3c2Nc2ccccc2)ccc1O do in these assays?
M1 agonist: 5.5*; M1 antagonist: -1.7; PLAP act: 0.8; Cav32 inh: -0.29; M1 agonist conf: -28; M4 ag counter: -26

Results for O=C(CCCn1c(=O)[nH]c2cc(Cl)ccc2c1=O)NCCC1=CCCCC1 ?
PLAP act: 0.8; Cav32 inh: -0.35

Results for O=c1nc(NCc2ccccc2Cl)cn[nH]1 ?
PLAP act: 1.1; Cav32 inh: 0.4

Results for Oc1ccc2cccnc2c1 ?
M1 agonist: 15*; M1 antagonist: -0.007; PLAP act: 0.7; Cav32 inh: -1.1; M1 agonist conf: 112*; M4 ag counter: 46

How did Nc1nc(SCC(=O)Nc2cc(-c3ccccc3)nn2-c2ccccc2)n[nH]1 do in these assays?
Cav32 inh: 0.94

How did COc1cccc(C2C3(C#N)C(N)=NC(OC)(OC)C23C#N)c1 (stereo not drawn) do in these assays?
PLAP act: 1.1; Cav32 inh: -0.36

What do the screens show for `Cc1c(Cl)c(C(F)(F)F)nn1CC(=O)N1CCSCC1`?
M1 agonist: -1.1; M1 antagonist: 0.038; Cav32 inh: -0.09

Screening data (PubChem BioAssay)
